Only some compounds are listed: those with a hit (about 3.9% of all), similar ones and a draw of the others.
Anthrax LF prot: blocks Bacillus anthracis lethal factor protease; multiplex microsphere protease cleavage assay, LF; inhibition, % at 10 µM; 0.12% of 360,000 active; note: plate controls were buffer without enzyme for full effect and enzyme alone for no effect
Target sequence (P15917 whole entry, looked up): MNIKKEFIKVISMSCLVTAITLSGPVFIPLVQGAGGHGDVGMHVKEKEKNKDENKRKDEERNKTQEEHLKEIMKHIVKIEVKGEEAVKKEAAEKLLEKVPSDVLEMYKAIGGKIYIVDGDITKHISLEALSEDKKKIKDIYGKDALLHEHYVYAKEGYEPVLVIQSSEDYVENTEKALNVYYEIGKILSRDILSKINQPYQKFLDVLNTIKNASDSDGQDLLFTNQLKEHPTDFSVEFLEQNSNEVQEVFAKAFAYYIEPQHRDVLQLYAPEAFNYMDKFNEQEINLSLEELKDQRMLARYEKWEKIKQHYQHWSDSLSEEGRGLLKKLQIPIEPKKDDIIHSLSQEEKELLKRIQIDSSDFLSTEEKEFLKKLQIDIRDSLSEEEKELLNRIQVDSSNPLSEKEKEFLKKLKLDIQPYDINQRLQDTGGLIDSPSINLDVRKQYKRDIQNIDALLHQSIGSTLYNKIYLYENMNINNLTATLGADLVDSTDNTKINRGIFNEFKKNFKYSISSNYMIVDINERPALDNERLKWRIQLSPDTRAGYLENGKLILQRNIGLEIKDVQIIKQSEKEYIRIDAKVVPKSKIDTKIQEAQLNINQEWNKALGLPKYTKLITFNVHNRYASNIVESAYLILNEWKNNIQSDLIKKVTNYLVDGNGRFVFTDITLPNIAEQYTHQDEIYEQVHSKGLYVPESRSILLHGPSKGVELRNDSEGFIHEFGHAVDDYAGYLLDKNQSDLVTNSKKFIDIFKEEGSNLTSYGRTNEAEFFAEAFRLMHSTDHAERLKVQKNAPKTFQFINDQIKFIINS
VHR inh abs: DUSP3 (human) phosphatase inhibition; recombinant VHR phosphatase, pNPP absorbance; inhibition, % at 13.3 µM; 0.52% of 290,000 active; AID 1654; in the data active = inhibition above about 50%
Autofluor counter: flagged as autofluorescent in microsphere protease counterscreen; compound autofluorescence counterscreen, microsphere flow cytometry; active compounds read high; 3.1% of 360,000 active; fluorescence intensity (concentration not given with the values); in the data active = fluorescence intensity above about 16000; inconclusive = no clear call, values can overlap the other calls
SARS 3CLpro inh: SARS-CoV 3CLpro protease inhibition. AID 1706. 0.14% of 290,000 active. recombinant SARS-CoV 3CLpro, quenched FRET peptide cleavage. inhibition, % at 6 µM; in the data active = inhibition above about 12%
BoNT-A LC inh2: BoNT A light chain protease inhibition | multiplex microsphere protease substrate cleavage, flow cytometry | inhibition, % at 10 µM | 0.17% of 360,000 active | AID 588499; note: plate controls were buffer without enzyme for full effect and enzyme alone for no effect
BoNT F protease: BoNT F light chain protease inhibition | Multiplex microsphere protease cleavage assay, flow cytometry | inhibition, % at 10 µM | 0.22% of 360,000 active; in the data active = inhibition above about 35%, passing the limit was not always enough; inconclusive = no clear call, values can overlap the other calls; note: plate controls were buffer without enzyme for full effect and enzyme alone for no effect
* hit, by the source's call; u = inconclusive; x = no result given. Cut-off read from the data, not from the text of the source, unless noted: active = inhibition above about 30%; inconclusive = no clear call, values can overlap the other calls; inactive = below that.

SMILES	Anthrax LF prot	VHR inh abs	Autofluor counter	SARS 3CLpro inh	BoNT-A LC inh2	BoNT F protease
Cc1cc(C)cc(N(C(=O)Cc2cccs2)C(C(=O)NC2CCCCC2)c2ccccn2)c1 (stereo not given)	-1	19	23274*	2	u	-2
Fc1ccc(C(c2nnnn2C2CCCCC2)N2CCCC2)cc1 (stereo not given)	2	5	2392	1	0	4
O=C(CN1CCN(Cc2ccccc2Cl)C1=O)NCCCN1CCOCC1	-2	8	4610	0	0	7
O=C(CCS(=O)(=O)c1cccs1)Nc1ccc(C(=O)NCc2cccs2)cc1	1	0	22948*	3	1	0
Cc1snc(SCC(=O)c2ccc(Cl)cc2)c1C#N	1	18	22846*	5	u	-2
COc1ccc2nc(C)cc(SCC(=O)N/N=C/c3ccc(O)c(O)c3)c2c1	-3	2	4307	5	0	-7
CCn1nnnc1-c1ccc(OC)c(S(=O)(=O)Nc2ccc(C)c(C)c2)c1	0	-11	2334	2	-2	-28
O=C(Nc1ccc(F)cc1F)c1cccn1-c1ncc(C(F)(F)F)cc1Cl	-1	23	10426	6	-1	-8
O=C(CSc1nnc2c(Cl)cc(C(F)(F)F)cn12)Nc1ccc2c(c1)OCO2	-4	-16	20358*	-4	u	2
O=C(C1CCCN(c2ncccn2)C1)N1CCc2ccccc21 (stereo not given)	-4	25	17813*	4	-5	-8
Cc1ccc(NC(=O)CN(Cc2ccccc2)S(C)(=O)=O)cc1C	1	32	20638*	-3	0	-1
COc1ccc(-c2nc(N)ncc2-c2ccccc2OC)c(O)c1	-4	x	3779	4	0	-12
Cc1ccsc1C(=O)N1CCC1(C)C(=O)NS(=O)(=O)c1ccccc1C(F)(F)F (stereo not given)	-4	x	3802	x	0	-5
CCOCCCN1C(=O)CN(C2CCCCCC2)C(=O)C1c1ccc(OC)cc1 (stereo not given)	-2	-5	19637*	-4	1	1
CCC(C)c1ccc(S(=O)(=O)N2CCN(C(=O)c3ccc(Cl)c(S(=O)(=O)N4CCOCC4)c3)CC2)cc1 (stereo not given)	1	x	5753	x	-5	-5
CCn1c(=S)sc2c(=O)n(CC(=O)Nc3ccc(C(C)=O)cc3)c(C)nc21	0	17	4673	1	3	2
CCCCCCCCCCCCCCCCCCNc1ccn(C2OC(COP(=O)(O)OCC3OC(n4cc(F)c(=O)[nH]c4=O)CC3O)C(O)C2O)c(=O)n1 (stereo not given)	2	x	3548	x	0	-2
Cc1cnc(C(=O)NC2CC(C)(C)Cc3c2cnn3-c2cccc(F)c2)cn1 (stereo not given)	0	19	4509	0	-2	1
CC1CCN(C(=O)CCNS(=O)(=O)c2ccc(Br)cc2)CC1	5	x	4030	x	-1	7
CN(C)S(=O)(=O)c1ccc(C(=O)NCCOc2ccc(F)cc2)cc1	-3	-8	24248*	-1	-5	-7
CCOC(=O)c1nc2c(ccc3ccccc32)cc1C	-8	9	5548	-2	0	-2
CCCC1=C(C(=O)OCC)C2(C(=O)Nc3ccccc32)C(C#N)=C(N)O1 (stereo not given)	0	-12	22790*	2	-1	-1
Cc1ccc(NC(=O)Cc2nnc(SCC(=O)NC3CCCC3)n2C)cc1	2	-8	5137	-4	0	2
Cc1cccc(NC(=O)CCc2ccc(S(=O)(=O)NC3CCCCC3)cc2)c1	-2	7	4079	2	-4	-79
CC(=O)c1cc2c(cc1NS(=O)(=O)c1ccccc1)OCO2	-7	35	20902*	-7	-5	-8
SMILES	Anthrax LF prot	VHR inh abs	Autofluor counter	SARS 3CLpro inh	BoNT-A LC inh2	BoNT F protease
O=C(CN1CCN(c2ccccc2)CC1)Nc1c(C(=O)C2CC2)oc2ccccc12	-4	26	20951*	0	u	1
N#Cc1cc2cc3c(cc2nc1NCCNC(=S)NCCCN1CCOCC1)OCO3	-1	7	4256	-4	0	0
O=C1C(Cc2ccc(Br)cc2)SC(=Nc2ccccc2)N1c1ccccc1 (stereo not given)	-2	4	2035	6	2	36*
COc1ccc2nc(C)cc(SCC(=O)N/N=C/c3cccc4ccccc34)c2c1	-1	25	19063*	0	1	-2
COc1cc(C(=O)NCCC(=O)NCCCN2CCCCC2C)cc(OC)c1OC (stereo not given)	-4	21	24313*	-1	-2	-4
CCN(CC)S(=O)(=O)c1cc(Cl)ccc1OC	-1	11	2599	0	-1	-6
O=C(NCCCN1CCOCC1)c1ccc2c(c1)N(Cc1ccccc1)C(=O)c1ccccc1S2=O (stereo not given)	1	60*	4303	-2	1	-4
COc1ccc(CN2CCNC(=O)C2CC(=O)NCCN2CCCCC2=O)c(F)c1 (stereo not given)	3	9	4332	-2	-1	-8
CC(C)c1ccccc1NC(=O)COC(=O)C1(C)CC1(Cl)Cl (stereo not given)	-4	23	3045	-1	0	1
COc1ccccc1N1CCN(/N=C/C=C/c2ccccc2[N+](=O)[O-])CC1	x	50*	x	0	x	x
O=S(=O)(Nc1c(F)cccc1F)c1ccc2c(c1)OCCO2	-15	34	4161	6	-3	-18
CC(=O)C1CCC2C3CCC4=CC(=O)CCC4(C)C3(F)C(O)CC12C (stereo not given)	-8	x	3790	x	0	7
CN(C(=O)C1CCC(=O)N(CCCN2CCCC2=O)C1)C(C1CC1)C1CC1 (stereo not given)	-2	0	5436	-3	0	5
Cn1nc(C(F)(F)F)c(C(=O)Nc2cccc(Cl)c2)c1Cl	-1	21	25124*	7	-3	-9
Cc1ccc2[nH]c3c(N4CCN(Cc5ccc6c(c5)OCO6)CC4)ncnc3c2c1	x	26	x	2	x	x
O=C(/C=C/c1cccc([N+](=O)[O-])c1)OCC(=O)N1CCCCC1	2	x	4037	x	0	4
Cn1nc(C(=O)NCc2ccc(F)cc2)c2ccccc2c1=O	-3	x	22634*	4	2	0
COc1cccc(C2=NOC(C(=O)N3CCc4ccccc4C3)C2)c1 (stereo not given)	-8	55*	6237	-2	-1	-6
O=C(O)c1nc(N2CCCC2)ncc1Cl	-8	6	19947*	7	7	10
C=CCn1c(COC)nnc1SCC(=O)c1ccc(F)cc1	-4	-2	16919*	-2	u	-2
OCC[C@H]1C[C@H](O)[C@@H](O)[C@@]2(CCc3ccccc3O2)O1	0	x	3737	x	0	8
CC(C)COP(=O)(c1ccc(N(C)C)cc1)C(O)c1ccccn1 (stereo not given)	1	8	10074	-1	1	5
